According to PubChem BioAssay (EPA / NIEHS):
Activity calls are given as the source filed them. How the source made its calls: active means hit-call score of the fitted dose curve at least 0.9, where 1 is the maximum; inactive means score below 0.9.

Experiments:
[1] = ATG_GLI_CIS: Attagene CIS-FACTORIAL HepG2 Assay for human Zinc Finger Protein GLI1 (AID 2282945); conditions: HepG2, Attagene cis-factorial reporter mRNA, GLI element; actives raise or lower the signal
Summary of the method: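 Bidirectional curve fits relative to DMSO, using reporter mRNA levels from RT-PCR plus capillary electrophoresis. Cells were HepG2 transiently carrying cis-regulated reporter constructs, harvested 24 h after dosing.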

[2] = biological target: Bile acid receptor (Homo sapiens) (UniProt Q96RI1); assay: ATG_IR1_CIS: Attagene CIS-FACTORIAL HepG2 Assay for human Nuclear Receptor Subfamily 1 Group H Member 4 (NR1H4), IR1 submotif (AID 2282946); conditions: IR1 reporter transcription, actives raise or lower the signal
Bile acid receptor (Homo sapiens), sequence (Q96RI1 whole entry, looked up): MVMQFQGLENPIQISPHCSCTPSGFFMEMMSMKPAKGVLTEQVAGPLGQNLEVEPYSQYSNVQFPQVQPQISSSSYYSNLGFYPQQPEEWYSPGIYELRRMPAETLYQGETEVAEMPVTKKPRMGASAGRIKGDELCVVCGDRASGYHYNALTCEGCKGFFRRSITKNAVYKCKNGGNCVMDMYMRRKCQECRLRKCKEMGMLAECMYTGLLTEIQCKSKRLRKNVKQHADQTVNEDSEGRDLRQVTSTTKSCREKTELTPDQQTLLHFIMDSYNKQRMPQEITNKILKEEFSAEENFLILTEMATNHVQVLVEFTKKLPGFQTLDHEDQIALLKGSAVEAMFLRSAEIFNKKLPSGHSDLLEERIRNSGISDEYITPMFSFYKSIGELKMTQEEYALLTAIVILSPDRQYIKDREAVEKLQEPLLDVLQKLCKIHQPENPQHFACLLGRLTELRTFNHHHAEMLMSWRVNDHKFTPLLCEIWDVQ
Summary of the method: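 HepG2 cells transiently transfected with multiplexed cis-element reporter units read endogenous transcription factor activity. After 24 h compound exposure, reporter mRNA was quantified by RT-PCR, fluorescent labelling, HpaI digestion and capillary electrophoresis; bidirectional fitting versus DMSO baseline.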

[3] = ATG_GRE_CIS: Attagene CIS-FACTORIAL HepG2 Assay for human Glucocorticoid Response Elements (GRE) (AID 2282947); conditions: HepG2 GRE cis-reporter, Attagene multiplex mRNA; actives raise or lower the signal
Summary of the method: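 Multiplexed cis-reporter mRNA induction, HepG2, 24 h post-dose. RT-PCR, FAM-labelled, HpaI-digested amplicons by CE. Bidirectional fit vs DMSO.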

[4] = ATG_ISRE_CIS: Attagene CIS-FACTORIAL HepG2 Assay for human Interferon Regulatory Factor 1 (IRF1) binding to an Interferon-Stimulated Response Element (ISRE) (AID 2282948); conditions: HepG2 ISRE cis-reporter (Attagene), mRNA transcription readout; actives raise or lower the signal
Summary of the method: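 Uses HepG2 liver cells transfected with cis-regulated reporters and measures mRNA 24 h post-dosing through RT-PCR, primer-extension labelling and capillary electrophoresis, with DMSO as negative control.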

[5] = ATG_M_06_CIS: Attagene CIS-FACTORIAL HepG2 Assay for M06 Transcription Factor (Internal Marker) (AID 2282950); conditions: HepG2 Attagene CIS-FACTORIAL M06 internal marker reporter; actives raise or lower the signal
Summary of the method: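 Cells (HepG2, transiently carrying cis-driven reporter units) receive chemical for 24 h before RNA isolation. Reporter cDNA is PCR-amplified, FAM-labelled by primer extension, HpaI-digested and sized on a capillary analyser.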

[6] = biological target: Hepatocyte nuclear factor 6 (Homo sapiens) (UniProt Q9UBC0); assay: ATG_HNF6_CIS: Attagene CIS-FACTORIAL HepG2 Assay for human Hepatocyte Nuclear Factor 6 (HNF6) (AID 2282952); conditions: HepG2 Attagene cis-factorial HNF6 reporter transcription; actives raise or lower the signal
Hepatocyte nuclear factor 6 (Homo sapiens), sequence (Q9UBC0 whole entry, looked up): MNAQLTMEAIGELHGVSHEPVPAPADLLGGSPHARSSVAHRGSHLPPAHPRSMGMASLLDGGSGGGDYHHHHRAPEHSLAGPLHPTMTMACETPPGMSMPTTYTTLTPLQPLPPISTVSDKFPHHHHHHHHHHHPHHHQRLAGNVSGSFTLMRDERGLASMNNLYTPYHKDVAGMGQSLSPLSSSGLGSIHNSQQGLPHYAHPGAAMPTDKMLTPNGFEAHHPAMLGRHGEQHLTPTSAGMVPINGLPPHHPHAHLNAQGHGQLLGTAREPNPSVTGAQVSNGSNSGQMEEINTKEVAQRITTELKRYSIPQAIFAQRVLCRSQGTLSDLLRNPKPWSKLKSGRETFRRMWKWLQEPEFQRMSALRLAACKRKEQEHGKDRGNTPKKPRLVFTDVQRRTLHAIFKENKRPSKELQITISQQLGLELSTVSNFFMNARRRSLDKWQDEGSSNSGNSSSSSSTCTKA
Summary of the method: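 Endogenous factor activity read in transiently transfected HepG2 via promoter-regulated reporter transcripts. RNA harvested 24 h post-dosing, reverse-transcribed, PCR-amplified, FAM-labelled, HpaI-digested and resolved by capillary electrophoresis; fitted in both directions against DMSO.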

[7] = biological target: Heat shock factor protein 1 (Homo sapiens) (UniProt Q00613); assay: ATG_HSE_CIS: Attagene CIS-FACTORIAL HepG2 Assay for human Heat Shock Transcription Factor 1 (HSE) (AID 2282953); conditions: HepG2 HSE cis-reporter, Attagene RNA transcription; actives raise or lower the signal
Heat shock factor protein 1 (Homo sapiens), sequence (Q00613 whole entry, looked up): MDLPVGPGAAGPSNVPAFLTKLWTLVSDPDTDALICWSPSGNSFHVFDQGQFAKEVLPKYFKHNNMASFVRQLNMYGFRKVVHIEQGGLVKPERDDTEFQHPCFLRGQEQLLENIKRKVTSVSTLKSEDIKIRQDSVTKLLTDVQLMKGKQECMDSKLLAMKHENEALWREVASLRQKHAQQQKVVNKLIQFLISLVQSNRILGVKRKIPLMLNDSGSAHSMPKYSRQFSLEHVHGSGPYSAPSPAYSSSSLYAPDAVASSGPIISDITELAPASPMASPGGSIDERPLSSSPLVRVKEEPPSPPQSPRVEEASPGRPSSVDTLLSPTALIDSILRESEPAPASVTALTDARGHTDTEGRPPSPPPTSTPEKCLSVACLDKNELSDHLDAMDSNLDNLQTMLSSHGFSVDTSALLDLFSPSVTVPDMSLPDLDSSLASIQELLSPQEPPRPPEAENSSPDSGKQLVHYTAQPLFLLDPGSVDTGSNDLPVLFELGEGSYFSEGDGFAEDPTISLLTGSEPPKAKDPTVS
Summary of the method: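 Liver-derived HepG2 cells carry transiently introduced multiple reporter units governed by cis promoters. Reporter RNA measured 24 h post-dose through reverse transcription, PCR amplification, fluorescent labelling and capillary electrophoresis, normalised to DMSO.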

[8] = ATG_MRE_CIS: Attagene CIS-FACTORIAL HepG2 Assay for human Metal Responsive Element (MRE) (AID 2282954); conditions: HepG2 MRE cis-reporter transcription, Attagene multiplex; actives raise or lower the signal
Summary of the method: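 Multiplexed cis-reporter assay in human HepG2 liver cells, 24 h incubation with test chemical. Reporter transcripts measured by RT-PCR and capillary electrophoresis; values from bidirectional curve fitting versus DMSO.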

[9] = ATG_M_32_CIS: Attagene CIS-FACTORIAL HepG2 Assay for M32 Transcription Factor (Internal Marker) (AID 2282949); conditions: HepG2 Attagene cis-factorial M32 reporter, mRNA; actives raise or lower the signal;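 further: background control marker of the multiplexed CIS panel rather than a real target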
Summary of the method: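 Transient MRTU transfection of HepG2; 24 h compound treatment; TriZol RNA, oligo(dT) RT, reporter PCR, 6-FAM primer extension, HpaI cut, CE. Gain/loss of signal vs DMSO.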

[10] = biological target: Hypoxia-inducible factor 1-alpha (Homo sapiens) (UniProt Q16665); assay: ATG_HIF1a_CIS: Attagene CIS-FACTORIAL HepG2 Assay for human Hypoxia Inducible Factor 1 (HIF1A) (AID 2282951); conditions: HepG2 Attagene cis-factorial HIF1a reporter transcription; actives raise or lower the signal
Hypoxia-inducible factor 1-alpha (Homo sapiens), sequence (Q16665 whole entry, looked up, the tested form may be a part): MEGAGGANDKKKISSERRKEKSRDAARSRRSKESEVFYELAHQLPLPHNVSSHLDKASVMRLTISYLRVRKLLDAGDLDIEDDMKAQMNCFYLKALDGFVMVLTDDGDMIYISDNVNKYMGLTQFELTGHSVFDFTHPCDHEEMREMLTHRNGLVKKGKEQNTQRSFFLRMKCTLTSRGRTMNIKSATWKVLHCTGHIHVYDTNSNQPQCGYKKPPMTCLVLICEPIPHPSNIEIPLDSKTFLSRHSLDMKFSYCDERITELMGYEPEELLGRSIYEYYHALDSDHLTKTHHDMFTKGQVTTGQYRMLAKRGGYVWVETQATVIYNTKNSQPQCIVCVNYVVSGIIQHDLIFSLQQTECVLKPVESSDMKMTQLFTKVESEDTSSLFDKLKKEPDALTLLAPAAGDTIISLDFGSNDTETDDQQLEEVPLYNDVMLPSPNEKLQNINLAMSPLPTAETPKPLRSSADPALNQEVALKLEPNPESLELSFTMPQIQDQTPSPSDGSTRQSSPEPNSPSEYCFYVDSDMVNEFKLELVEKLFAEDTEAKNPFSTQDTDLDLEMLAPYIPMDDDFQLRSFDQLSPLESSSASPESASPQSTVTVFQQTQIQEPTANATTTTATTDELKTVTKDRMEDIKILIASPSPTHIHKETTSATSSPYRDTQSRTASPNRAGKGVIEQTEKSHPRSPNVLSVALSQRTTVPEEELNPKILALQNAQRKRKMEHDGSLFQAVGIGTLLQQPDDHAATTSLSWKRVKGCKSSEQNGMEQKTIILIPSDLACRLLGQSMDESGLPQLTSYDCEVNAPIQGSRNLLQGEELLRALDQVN
Summary of the method: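 Transient MRTU transfection of human HepG2 liver cells, 24 h compound treatment, then total RNA isolation, oligo(dT) reverse transcription, PCR amplification, fluorescent labelling and capillary electrophoresis of reporter fragments. Gain or loss relative to DMSO.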

Measured: AC50

CC(CCC(=O)O)(c1ccc(O)cc1)c1ccc(O)cc1
not listed: [9] | [10]
inactive: all other assays above

CC1(C)C(=O)N(CO)C(=O)N1CO
not listed: [5]
inactive: all other assays above

C=CC(C)(CCC=C(C)C)OC(=O)C=Cc1ccccc1 (stereo not given)
not listed: [3]
inactive: all other assays above

CCC(C)C(=O)OC (stereo not given)
not listed: [3]
inactive: all other assays above

CC1(C)CCC[C@]2(C)[C@H]3CC(=O)O[C@]3(C)CC[C@@H]12
not listed: [5]
inactive: all other assays above

C/C=C/C=C/CCCCCCCO
active: [1] 168 µM | [2] 172 µM | [8] 121 µM
not listed: [5] | [7]
inactive: all other assays above

CC(C)(C)NC(=O)[C@H]1CC[C@H]2[C@@H]3CC[C@H]4NC(=O)C=C[C@]4(C)[C@H]3CC[C@]12C
active: [8] 68.3 µM
not listed: [10]
inactive: all other assays above

Cc1cc(C)c(C=O)c(C)c1
not listed: [9]
inactive: all other assays above

CC(C)=NNC(N)=S
active: [10] 9.14 µM
not listed: [3]
inactive: all other assays above

COC(=O)CC(C)CCC=C(C)C (stereo not given)
not listed: [5]
inactive: all other assays above

CC(=O)c1ccc(S(=O)(=O)NC(=O)NC2CCCCC2)cc1
inactive: [1] | [2] | [3] | [4] | [6] | [8]

N=C1C=CC(=C(c2ccc(N)cc2)c2ccc(N)cc2)C=C1
active: [3] 23.9 µM | [4] 33.4 µM | [7] 42.5 µM | [8] 48.2 µM
not listed: [10]
inactive: all other assays above

CCCCCC(=O)OCC
not listed: [5] | [6]
inactive: all other assays above

Cc1c(O)cccc1O
not listed: [3]
inactive: all other assays above

Cn1cccc1
not listed: [5]
inactive: all other assays above

Nc1ncnc2nc[nH]c12
not listed: [9] | [10]
inactive: all other assays above

CC(C)C(=O)OCCc1ccccc1
not listed: [3]
inactive: all other assays above

O=c1c(O)c(-c2ccc(O)cc2O)oc2cc(O)cc(O)c12
not listed: [10]
inactive: all other assays above

CC1CCC(=O)C1=O (stereo not given)
not listed: [5] | [9]
inactive: all other assays above

O=C(O)c1cc(O)c2ccccc2c1O
active: [1] 33.4 µM | [2] 33.4 µM | [10] 48.9 µM
not listed: [3]
inactive: all other assays above

CCCCC1C(=O)N(c2ccccc2)N(c2ccccc2)C1=O
not listed: [7] | [9]
inactive: all other assays above

CCC(C)C(=O)OCCc1ccccc1 (stereo not given)
not listed: [6] | [7]
inactive: all other assays above

Cc1ccc([N+](=O)[O-])cc1N
not listed: [3] | [5] | [7]
inactive: all other assays above

CCC1COC(=O)O1 (stereo not given)
not listed: [3]
inactive: all other assays above

CCN(CC)c1cccc(C)c1
not listed: [3] | [6]
inactive: all other assays above

CC(C)(CO)C(O)C(=O)NCCCO (stereo not given)
not listed: [3] | [10]
inactive: all other assays above

C=C(C)C(=O)OCC(O)COc1ccc(C(C)(C)c2ccc(OCC(O)COC(=O)C(=C)C)cc2)cc1 (stereo not given)
active: [4] 27 µM | [10] 31.1 µM | [8] 52.7 µM
inactive: [1] | [2] | [5] | [6]

CC(C)c1ccc2ncccc2c1
not listed: [3]
inactive: all other assays above

O=C(OCc1ccccc1)c1ccc(O)cc1
active: [1] 167 µM | [4] 187 µM | [10] 113 µM | [7] 168 µM | [8] 125 µM
inactive: [3] | [9] | [5] | [6]
